According to PubChem BioAssay AID818 (SRMLSC, 2007):
Hit rate of the full screen: of about 140,000 compounds, about 2,100 (1.5%) were called active.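 The calls were made as follows: active = viability at or under a set limit, the compound median less 4 SD (cut at about 6% in these data); inactive = the rest.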 The full list was thinned out, with actives kept by preference.

Assay: primary screen for growth suppressors in beta-catenin knockout HCT116 cells (colon tumor, human) (AID 818);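 also: 0% = Hyamine 1622 control at 20 µM and 100% = untreated cell control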
Settings: CellTiter-Glo, 60 h, at 10 µM, active compounds read low

SMILES | viability
CC(C[N+](C)(C)C)OC(N)=O (stereo unspecified) | 1.28% (active)
Cc1ccc(-c2nnc(-c3ccc(NC(=O)c4cccs4)cc3)o2)cc1 | 2.05% (active)
COc1ccc(CC(=O)Nc2ccc(-c3nnc(-c4ccc(C)cc4)o3)cc2)cc1 | 5.04% (active)
CCn1c(/C=C/c2ccc([N+](=O)[O-])o2)nc2ccccc2c1=O | 2.56% (active)
CCCCN(CC)C(=O)c1ccccc1Oc1ccccc1 | 85.8% (inactive)
CSc1nc(N)c(C#N)c(-c2ccccc2Cl)c1C#N | 89.2% (inactive)
COc1cccc(CNCCc2c[nH]c3ccccc23)c1OCc1ccccc1F | 0.88% (active)
COC(C(=O)NCc1ccccc1C)c1ccccc1 (stereo unspecified) | 90% (inactive)
CC1=C(C)CC(C(=O)NNC(=O)c2ccccc2O)C(C(=O)O)C1 (stereo unspecified) | 5.74% (active)
COc1ccc(C2CC(c3ccccc3)=NN2C(=O)c2ccc(Cl)c([N+](=O)[O-])c2)cc1 (stereo unspecified) | 10.9% (inactive)
Cc1cc2c(c(=O)n1Cc1ccco1)C(c1ccccc1)C(C#N)=C(N)O2 (stereo unspecified) | 105% (inactive)
Cc1cc2c(C)nc(N/N=C/c3ccccc3)nc2o1 | 92% (inactive)
C/C(O)=C\c1nc(=O)c2c(C)cc(C)nc2n1-c1ccccc1 | 2.41% (active)
O=C(COC(=O)/C=C/c1ccc(S(=O)(=O)N2CCCCCC2)cc1)NCc1ccccc1Cl | 106% (inactive)
CC(C)(C)c1nnc(N/N=C/c2ccc(O)cc2)n(N)c1=O | 90.8% (inactive)
CCOC(=O)CN(Cc1ccc(OC)c(OC)c1)S(=O)(=O)c1ccc(OC)cc1 | 91.4% (inactive)
COc1cc(Cl)c(C)cc1NC(=O)COC(=O)c1cc(SC)ccc1Cl | 79.6% (inactive)
Cc1ccc2c(c1)C(c1ccccc1)N(C(=O)c1ccc(S(=O)(=O)N3CCOCC3)cc1)CC(=O)N2 (stereo unspecified) | 94.9% (inactive)
O=C(NC(=S)Nc1ccc2oc(=O)ccc2c1)c1ccc(-c2cccc(Cl)c2Cl)o1 | 101% (inactive)
Cc1ccc(-c2csc(NNC(=O)c3ccccc3)n2)cc1 | 13.8% (inactive)
Cc1ccc(-c2nn(-c3ccccc3)cc2/C=N/NC(=O)c2ccc3c(c2)OCO3)cc1 | 36.6% (inactive)
CC(C)(C)c1ccc(C(=O)NCCn2c(N)c(C#N)c3nc4ccccc4nc32)cc1 | 66.5% (inactive)
Cc1csc(NC(=O)NC2(C(F)(F)F)Oc3ccccc3O2)n1 | 5.7% (active)

SMILES | viability
COc1ccc(C2COC(=O)C2=N)c(NC(=O)c2ccccc2)c1 (stereo unspecified) | 79.1% (inactive)
COc1cccc(/C=N/NC(=O)c2cccc([N+](=O)[O-])c2)c1OS(=O)(=O)c1ccc(C)cc1 | 80.7% (inactive)
COc1ccccc1NC(=O)CCCc1c[nH]c2ccccc12 | 101% (inactive)
CCOc1ccc(Br)cc1S(=O)(=O)Nc1cccc(S(=O)(=O)N(CC)CC)c1 | 96.4% (inactive)
CCC(CC)C(=O)N1CC(=O)Nc2ccc(Br)cc2C1c1ccccc1 (stereo unspecified) | 80.3% (inactive)
O=C(NCc1ccc(Cl)c(Cl)c1)c1cccnc1 | 92.2% (inactive)
CCOC(=O)C1=C(c2ccc(OC)cc2)C(=O)c2ccccc2C1=O | 1.16% (active)
Cc1cc(C)c2nc3nc(C)cc(C)c3c(N)c2c1 | 1.48% (active)
O=C(O)C1CC(=O)N(Cc2cccnc2)C1 (stereo unspecified) | 90.7% (inactive)
COC(=O)[C@@H]1CC[C@H](C)[C@@H](c2ccc(C)cc2)N1C(=O)c1ccc(/C=N/O[C@H](C)c2cn([C@@H]3COC[C@H]3O)nn2)cc1 | 86.4% (inactive)
Cc1ccc(C)c(NC(=O)CCC(=O)NNC(=O)c2cccs2)c1 | 96.8% (inactive)
COc1ccc(C2Nc3ccccc3C(=O)N2c2ccc(F)cc2)cc1Cn1nnc2ccccc21 (stereo unspecified) | 69.3% (inactive)
CCCCc1nc(NCc2ccccc2)c(C#N)c2c1CCCC2 | 81% (inactive)
CCN(/N=C/c1ccc(N(C)C)cc1)c1nc2ccccc2[nH]1 | 87.6% (inactive)
O=C(Nc1cccc(F)c1)c1coc(=O)c(Br)c1 | 45% (inactive)
CC(=O)Nc1ccc(NC(=O)C(C)OC(=O)c2ccccc2C(=O)c2ccc(Cl)c([N+](=O)[O-])c2)cc1 (stereo unspecified) | 8.71% (inactive)
O=C(Nc1ccc2c(c1)OCCO2)c1ccncc1 | 100% (inactive)
Cc1nn(-c2ccccc2)c(-n2cccc2)c1C(=O)O | 95.6% (inactive)
CCOC(=O)c1c(NC(=O)C2(C)Cc3ccccc3C(=O)O2)sc2c1CCCC2 (stereo unspecified) | 79.4% (inactive)
COc1ccc(NS(=O)(=O)c2cc(NC(=O)/C=C/c3cc(OC)c(OC)c(OC)c3)ccc2N2CCCCC2)cc1 | 89.5% (inactive)
Cc1cc(C(=O)NNC(=S)NC(C)c2ccccc2)cs1 (stereo unspecified) | 88.5% (inactive)
Cc1ccc(CCCOC(=O)C[N+]2(C)CCCC2)cc1 | 97% (inactive)
COC(C(=O)Nc1ccc(C(C)=O)cc1)c1ccccc1 (stereo unspecified) | 85.5% (inactive)

SMILES | viability
COc1ccc(OC(C)C(=O)NCCc2nc3ccccc3[nH]2)cc1 (stereo unspecified) | 99.8% (inactive)
CCC(C(=O)OCC(=O)Nc1ccccc1-c1ccccc1)c1ccccc1 (stereo unspecified) | 92.8% (inactive)
CCNc1nc(NC(C)C)nc(N2CC(=O)N(CC(=O)OCC)C2=N)n1 | 94.3% (inactive)
O=C(NCc1ccccc1Cl)C1CCC(CNc2c(N3CCCCC3)c(=O)c2=O)CC1 (stereo unspecified) | 98.7% (inactive)
CCOC(=O)c1cc2n(c1C)-c1ccccc1C2=O | 90.9% (inactive)
CCCC(NC(=O)c1ccco1)c1nc2ccccc2[nH]1 (stereo unspecified) | 101% (inactive)
O=C(O)c1ccccc1-c1ccccc1C(=O)Nc1cccc2ccccc12 | 90.2% (inactive)
COc1ccc(S(=O)(=O)Nc2ccc(O)c(Sc3nc4ccccc4s3)c2)cc1 | 82.2% (inactive)
NS(=O)(=O)c1ccc(N=Cc2ccc(Br)s2)cc1 | 101% (inactive)
Cc1sc2nc(CC(N)=O)[nH]c(=O)c2c1-c1ccccc1 | 90.4% (inactive)
O=C1Nc2ccccc2C12Nc1ccccc1S2 (stereo unspecified) | 86.2% (inactive)
C=CCn1c(CCNC(=O)c2cccs2)n[nH]c1=S | 99.3% (inactive)
CCOc1ccc(NC(=S)N2CCC(N(C)CC3CCCO3)CC2)cc1 (stereo unspecified) | 96.9% (inactive)
CCOC(=O)c1cnc(-n2nc(C)cc2C)nc1-n1nc(C)cc1C | 103% (inactive)
CC1Cc2ccccc2N1C(=O)CSc1nnc(-c2ccc(S(=O)(=O)N3CCCC3)cc2)n1C (stereo unspecified) | 81% (inactive)
CCCCn1c(O)c(N=NC(=O)Cn2c(C(F)(F)F)nc3ccccc32)c2ccccc21 | 93.1% (inactive)
COc1ccc(CC(=O)N/N=C(\C)c2ccccn2)cc1 | 3.98% (active)
Cc1cc(Nc2ccccc2)n(C(=O)c2ccc(N)cc2)n1 | 85.7% (inactive)
CC1(C)CC(=O)C/C(=N\NC(=O)c2cccs2)C1 | 93% (inactive)
O=C1NC(=Nc2ccc(Cl)cc2)SC1Cc1cccc(Cl)c1Cl (stereo unspecified) | 101% (inactive)
CCOC(=O)c1cnc(-c2ccccc2)nc1Oc1ccc(C)cc1 | 89.3% (inactive)
C/C(=N\NC(=O)c1cc2c(s1)CCC(C)C2)c1cccnc1 (stereo unspecified) | 66.6% (inactive)
Nc1nc(SCC(=O)NNc2c(Cl)cc(Cl)cc2Cl)n[nH]1 | 98.6% (inactive)

SMILES | viability
Cc1ccc(NC(=O)c2oc(=O)c3ccccc3c2-c2ccccc2)c(C)c1 | 38.7% (inactive)
O=C(O)c1cnn2c(C(F)(F)F)cc(-c3ccccc3)nc12 | 96.5% (inactive)
CSc1nc2ccccc2cc1/C=C(\C#N)c1ccc(Cl)cc1Cl | 4.22% (active)
COc1ccc(/C(C)=N/NC(=O)CCC(=O)Nc2ccc(Cl)cc2Cl)c(OC)c1 | 91.2% (inactive)
COc1cccc(-n2c(SCC(=O)c3c[nH]c4ccccc34)nc3ccccc3c2=O)c1 | 73.3% (inactive)
FC(F)(F)c1cccc(NC(=S)Nc2cccc(Cl)c2)c1 | 5.77% (active)
Cc1c(Cl)c([N+](=O)[O-])nn1CCCC(=O)Nc1cc(Cl)ccc1Cl | 91.2% (inactive)
COc1ccc(C2=NN(C(=O)c3cccnc3)C(c3ccccc3)C2)cc1 (stereo unspecified) | 100% (inactive)
O=C(CN1C(=O)C2C3CCC(C3)C2C1=O)Oc1ccc2ccccc2c1 (stereo unspecified) | 85.5% (inactive)
O=C1c2ccccc2NC(c2ccc(-c3cccc(Cl)c3)o2)N1O (stereo unspecified) | 2.84% (active)
Cc1nc2c(C(=O)NCc3cccs3)cnn2c(C)c1Cc1ccc(F)cc1 | 83.5% (inactive)
O=C(NCCN1CCN(Cc2ccccc2)CC1)c1cc2c(=O)[nH]c3ccccc3c2s1 | 1.35% (active)
CC(=O)N1CC(C)c2scc(C)[n+]2-c2ccccc21 (stereo unspecified) | 91.2% (inactive)
CC(C)(C)c1ccc(C(=O)CSc2ncn[nH]2)cc1 | 94.5% (inactive)
CCN(CC)CCNCc1ccc(OCc2ccc(Cl)nc2)c(OC)c1 | 96.9% (inactive)
CCC(=O)/C=C1\Sc2ccccc2N1CC | 89% (inactive)
CCOc1ccc2nc(Cl)c(C3CC(c4ccccc4)=NN3C(=O)c3cccs3)cc2c1 (stereo unspecified) | 1.68% (active)
Cc1c(Cl)cccc1NC(=O)Nc1ccc(C(=O)N2CCCC2)cc1 | 70.1% (inactive)
COC(=O)c1ccc(C(=O)OC)c(NC(=S)N2CCN(c3cc(Cl)ccc3C)CC2)c1 | 92.1% (inactive)
O=C(NC(Nc1nc2ccc([N+](=O)[O-])cc2s1)(C(F)(F)F)C(F)(F)F)c1ccccc1 | 1.34% (active)
O=C(Nc1ccc(CSc2ccccc2)cc1)c1ccc(CN2CCOCC2)cc1 | 12.2% (inactive)
O=C(NCc1ccc2c(c1)OCO2)c1ccc2c(c1)C(=O)N(CC1CCCO1)C2=O (stereo unspecified) | 1.74% (active)
